Calls of active or inactive are those of the source. Rule for the calls: active = hit-call score of the fitted dose curve at least 0.9, where 1 is the maximum; inactive = score below 0.9.
What was measured:
Settings in all cases: mRNA level, 48 h; actives raise or lower the signal
[1] = read-out: MYC, MYC (gene 4609); experiment: LTEA_HepaRG_MYC: Life Technologies and Expression Analysis (LTEA) Assay for MYC using HepaRG (AID 2283518)
In short: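 HepaRG, ~100,000 cells/well, collagen I; 48 h plating; serum-free induction medium; 48 h dosing, duplicate, 100 uM top, half-log, 0.5% DMSO; total RNA → qRT-PCR MYC; gain/loss fit vs DMSO.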

[2] = read-out: matrix metalloproteinase-3 (MMP3), MMP3 (gene 4314); experiment: LTEA_HepaRG_MMP3: Life Technologies and Expression Analysis (LTEA) Assay for matrix metalloproteinase-3 (MMP3) using HepaRG (AID 2283519)
In short: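 HepaRG, human; 48 h dosing, 8 conc. (max 100 uM, half-log), duplicate, 0.5% DMSO. Readout: MMP3 transcript by Fluidigm TaqMan qRT-PCR, ACTB/GAPDH/POLR2A-normalised. Gain or loss fitted vs DMSO.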

[3] = read-out: Paternally Expressed 10 (PEG10), PEG10 (gene 23089); experiment: LTEA_HepaRG_PEG10: Life Technologies and Expression Analysis (LTEA) Assay for Paternally Expressed 10 (PEG10) using HepaRG (AID 2283520);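 for AC50: PEG10 transcript by qRT-PCR normalised to ACTB GAPDH and POLR2A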
In short: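 Chemicals tested on HepaRG cells for 48 h, highest concentration 100 uM. PEG10 expression assessed by qRT-PCR relative to DMSO control.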

[4] = read-out: Nuclear factor NF-kappa-B p105 subunit (Homo sapiens) (UniProt P19838); experiment: LTEA_HepaRG_NFKB1: Life Technologies and Expression Analysis (LTEA) Assay for Nuclear Factor Kappa B Subunit 1 (NFKB1) using HepaRG (AID 2283521)
In short: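 Human HepaRG cells receive eight half-log concentrations, highest 100 uM, for 48 h. NFKB1 expression is then quantified by qRT-PCR and analysed for up- or down-regulation relative to 0.5% DMSO vehicle.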

[5] = read-out: Protein phosphatase 2A (PPP2R4), PTPA (gene 5524); experiment: LTEA_HepaRG_PPP2R4: Life Technologies and Expression Analysis (LTEA) Assay for Protein phosphatase 2A (PPP2R4) using HepaRG (AID 2283522)
In short: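 Gene-expression endpoint in HepaRG hepatic cells: 48 h treatment across eight half-log concentrations up to 100 uM in 0.5% DMSO. PPP2R4 mRNA by qRT-PCR, normalized to three endogenous control genes.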

[6] = read-out: Phosphatase and tensin (PTEN), PTEN (gene 5728); experiment: LTEA_HepaRG_PTEN: Life Technologies and Expression Analysis (LTEA) Assay for Phosphatase and tensin (PTEN) using HepaRG (AID 2283523)
In short: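 Read-out is PTEN transcript level by multiplexed TaqMan qRT-PCR after 48 h chemical treatment of human HepaRG cultures in serum-free induction medium. Concentrations spanned 100 uM downward in half-log steps, 0.5% DMSO throughout; activity fitted in both directions against vehicle.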

[7] = read-out: solute carrier (SLC22A1), SLC22A1 (gene 6580); experiment: LTEA_HepaRG_SLC22A1: Life Technologies and Expression Analysis (LTEA) Assay for solute carrier (SLC22A1) using HepaRG (AID 2283524);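 for AC50: differentiated human HepaRG liver cells in serum-free induction medium; TaqMan qRT-PCR normalized to ACTB GAPDH and POLR2A housekeeping genes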
In short: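 HepaRG (human liver line), 48 h dosing in serum-free induction medium; 8 conc., half-log down from 100 uM, 0.5% DMSO vehicle, duplicates. Endpoint: SLC22A1 mRNA, qRT-PCR, housekeeping-normalized; gain/loss fit vs DMSO.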

[8] = read-out: Pyruvate Dehydrogenase Kinase 4 (PDK4), PDK4 (gene 5166); experiment: LTEA_HepaRG_PDK4: Life Technologies and Expression Analysis (LTEA) Assay for Pyruvate Dehydrogenase Kinase 4 (PDK4) using HepaRG (AID 2283525)
In short: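 In this multiplexed human HepaRG expression assay, cells are treated 48 h with test chemicals across an eight-point range starting at 100 uM. PDK4 mRNA changes, normalized to ACTB/GAPDH/POLR2A, are fitted in both directions relative to vehicle.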

[9] = read-out: NAD(P)H dehydrogenase [quinone] 1 (NQO1), NQO1 (gene 1728); experiment: LTEA_HepaRG_NQO1: Life Technologies and Expression Analysis (LTEA) Assay for NAD(P)H dehydrogenase [quinone] 1 (NQO1) using HepaRG (AID 2283526)
In short: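 Human HepaRG hepatic cells received chemicals for 48 h in serum-free induction medium with 0.5% DMSO, up to 100 uM. Expression was assessed by TaqMan qRT-PCR against housekeeping controls and fitted bidirectionally against DMSO.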

[10] = read-out: Nuclear factor erythroid 2-related factor 2 (Homo sapiens) (UniProt Q16236); experiment: LTEA_HepaRG_NFE2L2: Life Technologies and Expression Analysis (LTEA) Assay for Nuclear factor erythroid 2-related factor 2 (NFE2L2) Transcription Factor using HepaRG (AID 2283527)
In short: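 Transcript level of NFE2L2 is the read-out, measured by microfluidic TaqMan qRT-PCR and normalized to three housekeeping genes. Human HepaRG cultures received test chemical for 48 h at up to 100 uM in half-log steps. Gain or loss of signal is fitted relative to 0.5% DMSO.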

Measured: AC50

Nuclear factor erythroid 2-related factor 2 (Homo sapiens), sequence (Q16236 whole entry, looked up): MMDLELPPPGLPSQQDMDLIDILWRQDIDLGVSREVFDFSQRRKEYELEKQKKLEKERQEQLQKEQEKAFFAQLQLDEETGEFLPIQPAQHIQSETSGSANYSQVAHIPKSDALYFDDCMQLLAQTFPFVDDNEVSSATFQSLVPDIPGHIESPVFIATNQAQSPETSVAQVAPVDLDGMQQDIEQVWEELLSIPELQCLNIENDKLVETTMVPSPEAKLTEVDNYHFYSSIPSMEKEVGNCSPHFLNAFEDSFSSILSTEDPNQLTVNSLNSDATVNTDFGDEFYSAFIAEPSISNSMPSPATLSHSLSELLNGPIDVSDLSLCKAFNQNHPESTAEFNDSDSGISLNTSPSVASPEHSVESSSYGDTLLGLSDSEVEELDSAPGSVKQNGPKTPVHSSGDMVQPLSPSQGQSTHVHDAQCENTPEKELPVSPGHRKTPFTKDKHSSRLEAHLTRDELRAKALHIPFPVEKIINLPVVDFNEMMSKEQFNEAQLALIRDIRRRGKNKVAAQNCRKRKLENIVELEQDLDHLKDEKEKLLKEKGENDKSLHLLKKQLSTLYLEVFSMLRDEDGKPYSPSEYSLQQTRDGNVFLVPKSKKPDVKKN
Nuclear factor NF-kappa-B p105 subunit (Homo sapiens), sequence (P19838 whole entry, looked up): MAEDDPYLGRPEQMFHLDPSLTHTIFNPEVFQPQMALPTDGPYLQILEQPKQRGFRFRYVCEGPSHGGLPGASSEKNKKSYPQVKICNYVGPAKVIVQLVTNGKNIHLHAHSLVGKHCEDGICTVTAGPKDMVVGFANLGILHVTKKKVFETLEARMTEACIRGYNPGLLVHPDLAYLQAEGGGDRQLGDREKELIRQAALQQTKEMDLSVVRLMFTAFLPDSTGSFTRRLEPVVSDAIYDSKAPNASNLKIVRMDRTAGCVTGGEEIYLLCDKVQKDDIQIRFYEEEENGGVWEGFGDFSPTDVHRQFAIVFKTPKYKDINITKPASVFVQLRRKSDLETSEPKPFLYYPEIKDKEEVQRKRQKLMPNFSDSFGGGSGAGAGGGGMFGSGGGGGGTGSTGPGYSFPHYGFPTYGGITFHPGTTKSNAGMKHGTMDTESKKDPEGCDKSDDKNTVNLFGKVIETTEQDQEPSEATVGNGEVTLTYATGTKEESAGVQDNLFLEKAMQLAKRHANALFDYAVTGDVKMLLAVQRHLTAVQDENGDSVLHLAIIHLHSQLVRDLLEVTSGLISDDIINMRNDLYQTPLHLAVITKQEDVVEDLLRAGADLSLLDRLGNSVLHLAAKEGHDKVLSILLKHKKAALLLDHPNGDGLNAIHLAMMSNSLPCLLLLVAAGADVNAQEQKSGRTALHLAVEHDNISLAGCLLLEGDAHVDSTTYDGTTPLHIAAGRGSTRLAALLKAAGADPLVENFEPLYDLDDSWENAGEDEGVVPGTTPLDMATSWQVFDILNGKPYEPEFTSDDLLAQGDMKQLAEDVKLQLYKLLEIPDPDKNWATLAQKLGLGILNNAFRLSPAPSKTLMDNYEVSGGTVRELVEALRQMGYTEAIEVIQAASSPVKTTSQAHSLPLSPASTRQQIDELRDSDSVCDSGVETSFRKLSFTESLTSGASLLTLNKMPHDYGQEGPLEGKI

CCc1ccc(CCOc2ccc(CC3SC(=O)NC3=O)cc2)nc1 (stereo not drawn)
active: [1] 80.8 µM | [3] 14.2 µM | [5] 50 µM | [7] 66.6 µM | [8] 11.6 µM | [10] 50 µM
inactive: [2] | [4] | [6] | [9]

C[C@@H]1C[C@H]2[C@@H]3CCC4=CC(=O)C=C[C@]4(C)[C@@]3(F)[C@@H](O)C[C@]2(C)[C@@]1(O)C(=O)COP(=O)(O)O
inactive: all assays above

O=[N+]([O-])c1ccc(O)cc1
not listed: [9]
inactive: all other assays above

COc1ccc([N+](=O)[O-])cc1N
not listed: [9]
inactive: all other assays above

CC(C)(C)CC(C)(C)c1ccc(O)c(-n2nc3ccccc3n2)c1
active: [7] 74.5 µM
not listed: [9]
inactive: all other assays above

O=C(OCCOCCOC(=O)c1ccccc1)c1ccccc1
not listed: [9]
inactive: all other assays above

c1ccc2c(c1)ccc1ccccc12
inactive: all assays above

c1ccc2c(c1)Cc1ccccc1-2
inactive: all assays above

COCC(C)OCC(C)O (stereo not drawn)
inactive: all assays above

CCCCCCCCOC(=O)CCCCCCCCC(=O)OCCCCCCCC
inactive: all assays above

NC(=O)N(O)[C@@H]1C=C[C@H](Oc2cccc(Oc3ccc(F)cc3)c2)C1
inactive: [5] | [6] | [9]
active: [1] 72.7 µM | [2] 85.9 µM | [3] 5.31 µM | [4] 74.4 µM | [7] 63.6 µM | [8] 50 µM | [10] 81.9 µM

CC(=O)CC(C)(C)O
active: [1] 0.118 µM
not listed: [9]
inactive: all other assays above

Cc1oc(-c2ccccc2)nc1CCOc1ccc(C[C@H](Nc2ccccc2C(=O)c2ccccc2)C(=O)O)cc1
active: [1] 12.5 µM | [2] 50 µM | [3] 20.8 µM | [5] 29.1 µM | [6] 23 µM | [7] 50 µM | [8] 0.338 µM | [9] 29.6 µM | [10] 11.9 µM
inactive: [4]

CCCCC(CC)COC(=O)CCCCC(=O)OCC(CC)CCCC (stereo not drawn)
not listed: [9]
inactive: all other assays above

CCCCCCCCCCCCCCCS(=O)(=O)Oc1ccccc1
not listed: [9]
inactive: all other assays above

— PubChem BioAssay (EPA / NIEHS)
